We go through 8 compounds from PubChem BioAssay (NCI).

Among the test systems are SR leukemia; RPMI-8226 leukemia; OVCAR-8 ovarian; OVCAR-5 ovarian; OVCAR-4 ovarian; SK-OV-3 ovarian; IGROV1 ovarian; OVCAR-3 ovarian; HS 578T breast; NCI/ADR-RES ovarian; T-47D breast; BT-549 breast; MDA-MB-435 melanoma; SW-620 colon; MCF7 breast; HCT-116 colon; HCC-2998 colon; KM12 colon.
What all share (test): NCI-60 one-dose screen, 48 h (100 = growth as untreated, 0 = no growth, -100 = all killed)
Conditions in all cases: 10 µM unless noted

Each structure is given as a SMILES string. The panel holds about 83,000 compounds, 20% with a hit somewhere; the sample as a whole holds those more often.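 How to read the values: 0–100, growth inhibition (40 = 60% inhibited); 0, no net growth; -100 to 0, cell death (-40 = 40% of starting cells died; -100 = all dead).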 Values without a mark were called inactive. Activity calls are given as the source filed them. The calls were made as follows: active = growth percent below 10; inactive = the rest.

In the case of `CN(C)CCCNC(=O)c1cncnc1Nc1ccc2c(ccn2Cc2cccc(F)c2)c1`, the growth is -10.3% (active) in the test with SR leukemia; 86.3% in the test with RPMI-8226 leukemia; 101% in the test with OVCAR-8 ovarian; 97.5% with OVCAR-5 ovarian; 116% in the test on OVCAR-4 ovarian; 111% in the test with SK-OV-3 ovarian. The growth with IGROV1 ovarian was 90.1%; in the test with OVCAR-3 ovarian, 93.4%; in the test on HS 578T breast it was 81.3%; in the test on NCI/ADR-RES ovarian, 99.2%; in the test on T-47D breast it was 101%; with BT-549 breast, 92.2%. Besides, the growth with MDA-MB-435 melanoma is 79.6%; with SW-620 colon, 88.3%; in the test with MCF7 breast it was 71.4%; with HCT-116 colon it was 66%; with HCC-2998 colon, 97.6%; in the test with KM12 colon, 98%.

Take `CCCCC#Cc1c(I)n(C2OC(CO[Si](C)(C)C(C)(C)C)C3OC(C)(C)OC32)c(=O)n(C(=O)c2ccccc2)c1=O` (centres undefined): the growth in the test with SR leukemia is 5.85% (active); in the test on RPMI-8226 leukemia it was -55.2% (active); in the test on OVCAR-8 ovarian it was 48.8%; with OVCAR-5 ovarian, 87.2%; with OVCAR-4 ovarian, 82.6%; with SK-OV-3 ovarian it was 106%. Further, the growth is 27.4% in the test with IGROV1 ovarian; -59.7% (active) in the test on OVCAR-3 ovarian; 12% in the test on HS 578T breast; 74% in the test with NCI/ADR-RES ovarian; -10.1% (active) with T-47D breast; 27.5% with BT-549 breast. Also, the growth with MDA-MB-435 melanoma is 44.8%; in the test with SW-620 colon, -49.2% (active); with MCF7 breast, 28.9%; in the test with HCT-116 colon, 14.7%; in the test on HCC-2998 colon, -9.34% (active); in the test on KM12 colon it was 71.7%.

As for `C#CCOc1cccc(Nc2ncnc3c2ncn3C2CCN(C(=O)CCl)C2)c1` (centres undefined), the growth is -23.8% (active) in the test with SR leukemia; -49.8% (active) in the test with RPMI-8226 leukemia; 5.81% (active) with OVCAR-8 ovarian; -88.4% (active) with OVCAR-5 ovarian; -51.7% (active) in the test on OVCAR-4 ovarian; 48.4% with SK-OV-3 ovarian. Further, the growth in the test on IGROV1 ovarian is -58.3% (active); in the test with OVCAR-3 ovarian, -90.9% (active); in the test with HS 578T breast, 14%; in the test on NCI/ADR-RES ovarian it was 15.7%; in the test with T-47D breast, -45.2% (active); with BT-549 breast, -62.5% (active). Also, the growth with MDA-MB-435 melanoma was -23.8% (active); with SW-620 colon it was -64.2% (active); in the test on MCF7 breast, -50.9% (active); with HCT-116 colon it was 1.32% (active); in the test on HCC-2998 colon, -22.8% (active); with KM12 colon, 23.7%.

On to `COc1ccc(C2[C@@H](c3ccccc3)C(=O)N2c2cc(OC)c(OC)c(OC)c2)cc1F` (some centres undefined), for which the growth is -6.55% (active) with SR leukemia; 6.59% (active) in the test on RPMI-8226 leukemia; 1.85% (active) in the test on OVCAR-8 ovarian; 65.1% in the test with OVCAR-5 ovarian; 59% with OVCAR-4 ovarian; 4.86% (active) in the test on SK-OV-3 ovarian. Further, the growth was 18.8% with IGROV1 ovarian; 9.25% (active) in the test on OVCAR-3 ovarian; 31.3% in the test with HS 578T breast; 11.9% in the test with NCI/ADR-RES ovarian; 61.7% in the test on T-47D breast; -2.79% (active) with BT-549 breast. The growth was -23% (active) with MDA-MB-435 melanoma; 24.2% in the test on SW-620 colon; 12.5% in the test with MCF7 breast; 3.36% (active) in the test with HCT-116 colon; 15.1% in the test on HCC-2998 colon; 13.2% in the test on KM12 colon.

Take `CCOc1ccc(NC(=O)Nc2ccc(OCC)cc2)cc1`: the growth in the test with SR leukemia is 99.4%; in the test on RPMI-8226 leukemia it was 109%; with OVCAR-8 ovarian, 103%; with OVCAR-5 ovarian, 111%; with OVCAR-4 ovarian, 112%; in the test with SK-OV-3 ovarian, 103%. For the same compound, the growth is 110% with IGROV1 ovarian; 105% in the test with OVCAR-3 ovarian; 101% in the test with HS 578T breast; 106% in the test on NCI/ADR-RES ovarian; 95.7% in the test with T-47D breast; 113% with BT-549 breast. Also, the growth with MDA-MB-435 melanoma is 109%; in the test with SW-620 colon, 116%; in the test with MCF7 breast, 94.5%; with HCT-116 colon, 106%; in the test with HCC-2998 colon, 103%; in the test on KM12 colon, 102%.

With `[N-]=[N+]=NCC1OC(n2cnc3c(NC(=O)Nc4ccccc4)ncnc32)C2OC(=O)CC12` (centres undefined), the growth with SR leukemia is 90.1%; in the test on RPMI-8226 leukemia it was 98.4%; in the test on OVCAR-8 ovarian it was 103%; with OVCAR-5 ovarian it was 95.7%; with OVCAR-4 ovarian, 106%; in the test on SK-OV-3 ovarian it was 106%. Moreover, the growth was 91.3% with IGROV1 ovarian; 95.1% with OVCAR-3 ovarian; 112% with HS 578T breast; 102% in the test on NCI/ADR-RES ovarian; 103% in the test with T-47D breast; 104% in the test with BT-549 breast. The growth with MDA-MB-435 melanoma is 109%; in the test with SW-620 colon it was 105%; in the test with MCF7 breast, 92.3%; in the test with HCT-116 colon, 101%; with HCC-2998 colon it was 107%; with KM12 colon, 106%.

For `CC(C)n1c2ccc(Br)cc2c2c3c(c4c5ccccc5ccc4c21)C(=O)NC3=O`, the growth with SR leukemia is 61.6%; in the test on RPMI-8226 leukemia, 91.6%; in the test with OVCAR-8 ovarian, 100%; in the test on OVCAR-5 ovarian it was 87.7%; with OVCAR-4 ovarian, 94.2%; in the test on SK-OV-3 ovarian, 105%. Further, the growth with IGROV1 ovarian is 84.8%; in the test with OVCAR-3 ovarian, 94.2%; in the test on HS 578T breast, 108%; with NCI/ADR-RES ovarian, 93.2%; in the test on T-47D breast it was 63.3%; in the test on BT-549 breast, 95.9%. The growth with MDA-MB-435 melanoma was 92.4%; in the test on SW-620 colon, 101%; with MCF7 breast it was 86.2%; with HCT-116 colon it was 85.2%; in the test with HCC-2998 colon, 103%; in the test with KM12 colon, 52.7%.

As to `O=C(/C=C/C12c3ccccc3C(c3ccccc31)C1C(=O)NC(=O)C12)c1ccc(Cl)cc1Cl` (centres undefined), the growth is 2.74% (active) in the test with SR leukemia; -22.3% (active) in the test with RPMI-8226 leukemia; 11.1% in the test on OVCAR-8 ovarian; 37.6% in the test with OVCAR-5 ovarian; 42.9% in the test with OVCAR-4 ovarian; 49.9% with SK-OV-3 ovarian. Also, the growth is 23.4% in the test with IGROV1 ovarian; -29.3% (active) with OVCAR-3 ovarian; 30.5% with HS 578T breast; 5.85% (active) with NCI/ADR-RES ovarian; 9.41% (active) in the test with T-47D breast; 14.6% in the test on BT-549 breast. The growth with MDA-MB-435 melanoma is -0.0298% (active); in the test on SW-620 colon, 5.09% (active); with MCF7 breast, 6.75% (active); with HCT-116 colon, 2.09% (active); in the test on HCC-2998 colon, 68.2%; with KM12 colon, 17.4%.
